Reference: ChEMBL document CHEMBL1961873, “Compounds: GSK PKIS; Assays: Nanosyn kinase panel” (2012)

Key:
[1] = biological target: Fibroblast growth factor receptor 4 (Homo sapiens) (UniProt P22455); details: at 1 µM;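 also: reported figure is the averaged percent inhibition of FGFR4, from the GSK PKIS kinase screening panel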
[2] = biological target: Tyrosine-protein kinase Fgr (Homo sapiens) (UniProt P09769); details: at 0.1 µM
[3] = biological target: Tyrosine-protein kinase Fgr (Homo sapiens) (UniProt P09769); details: at 1 µM
[4] = biological target: Vascular endothelial growth factor receptor 1 (Homo sapiens) (UniProt P17948); details: at 0.1 µM
[5] = biological target: Vascular endothelial growth factor receptor 1 (Homo sapiens) (UniProt P17948); details: at 1 µM
[6] = biological target: Receptor-type tyrosine-protein kinase FLT3 (Homo sapiens) (UniProt P36888); details: at 0.1 µM
[7] = biological target: Receptor-type tyrosine-protein kinase FLT3 (Homo sapiens) (UniProt P36888); details: at 1 µM
[8] = tested on: T1, Receptor-type tyrosine-protein kinase FLT3 (Homo sapiens), P36888 [D835Y]; details: at 0.1 µM
T1 sequence (whole entry): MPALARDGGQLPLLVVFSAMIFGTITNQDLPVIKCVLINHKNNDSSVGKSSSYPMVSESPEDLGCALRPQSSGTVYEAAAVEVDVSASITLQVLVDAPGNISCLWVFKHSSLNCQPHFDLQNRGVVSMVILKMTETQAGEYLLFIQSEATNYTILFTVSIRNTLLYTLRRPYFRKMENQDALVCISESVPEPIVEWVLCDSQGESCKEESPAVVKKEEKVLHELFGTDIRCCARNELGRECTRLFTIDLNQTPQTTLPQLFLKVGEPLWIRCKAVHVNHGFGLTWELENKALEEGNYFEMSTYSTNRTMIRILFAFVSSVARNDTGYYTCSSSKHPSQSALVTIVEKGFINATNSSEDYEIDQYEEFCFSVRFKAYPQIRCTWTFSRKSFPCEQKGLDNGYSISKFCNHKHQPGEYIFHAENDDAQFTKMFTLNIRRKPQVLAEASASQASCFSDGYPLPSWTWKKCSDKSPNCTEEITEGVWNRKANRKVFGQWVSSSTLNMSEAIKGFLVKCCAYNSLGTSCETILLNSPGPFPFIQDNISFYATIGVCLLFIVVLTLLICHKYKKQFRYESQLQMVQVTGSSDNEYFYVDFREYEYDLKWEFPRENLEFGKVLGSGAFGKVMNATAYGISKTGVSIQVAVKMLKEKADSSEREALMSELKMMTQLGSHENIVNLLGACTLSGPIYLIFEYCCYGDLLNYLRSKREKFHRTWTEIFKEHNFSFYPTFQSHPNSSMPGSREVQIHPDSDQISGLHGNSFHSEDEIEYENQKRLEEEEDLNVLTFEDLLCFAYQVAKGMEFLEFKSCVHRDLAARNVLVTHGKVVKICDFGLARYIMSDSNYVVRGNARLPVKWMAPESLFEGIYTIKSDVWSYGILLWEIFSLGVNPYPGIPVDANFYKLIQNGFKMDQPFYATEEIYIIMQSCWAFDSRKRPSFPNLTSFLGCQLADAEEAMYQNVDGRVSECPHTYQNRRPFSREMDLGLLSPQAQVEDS

[9] = biological target: Non-receptor tyrosine-protein kinase TYK2 (Homo sapiens) (UniProt P29597); details: at 1 µM;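 also: values are mean percent inhibition of TYK2 kinase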
Chain of Non-receptor tyrosine-protein kinase TYK2 (Homo sapiens) (P29597 whole entry): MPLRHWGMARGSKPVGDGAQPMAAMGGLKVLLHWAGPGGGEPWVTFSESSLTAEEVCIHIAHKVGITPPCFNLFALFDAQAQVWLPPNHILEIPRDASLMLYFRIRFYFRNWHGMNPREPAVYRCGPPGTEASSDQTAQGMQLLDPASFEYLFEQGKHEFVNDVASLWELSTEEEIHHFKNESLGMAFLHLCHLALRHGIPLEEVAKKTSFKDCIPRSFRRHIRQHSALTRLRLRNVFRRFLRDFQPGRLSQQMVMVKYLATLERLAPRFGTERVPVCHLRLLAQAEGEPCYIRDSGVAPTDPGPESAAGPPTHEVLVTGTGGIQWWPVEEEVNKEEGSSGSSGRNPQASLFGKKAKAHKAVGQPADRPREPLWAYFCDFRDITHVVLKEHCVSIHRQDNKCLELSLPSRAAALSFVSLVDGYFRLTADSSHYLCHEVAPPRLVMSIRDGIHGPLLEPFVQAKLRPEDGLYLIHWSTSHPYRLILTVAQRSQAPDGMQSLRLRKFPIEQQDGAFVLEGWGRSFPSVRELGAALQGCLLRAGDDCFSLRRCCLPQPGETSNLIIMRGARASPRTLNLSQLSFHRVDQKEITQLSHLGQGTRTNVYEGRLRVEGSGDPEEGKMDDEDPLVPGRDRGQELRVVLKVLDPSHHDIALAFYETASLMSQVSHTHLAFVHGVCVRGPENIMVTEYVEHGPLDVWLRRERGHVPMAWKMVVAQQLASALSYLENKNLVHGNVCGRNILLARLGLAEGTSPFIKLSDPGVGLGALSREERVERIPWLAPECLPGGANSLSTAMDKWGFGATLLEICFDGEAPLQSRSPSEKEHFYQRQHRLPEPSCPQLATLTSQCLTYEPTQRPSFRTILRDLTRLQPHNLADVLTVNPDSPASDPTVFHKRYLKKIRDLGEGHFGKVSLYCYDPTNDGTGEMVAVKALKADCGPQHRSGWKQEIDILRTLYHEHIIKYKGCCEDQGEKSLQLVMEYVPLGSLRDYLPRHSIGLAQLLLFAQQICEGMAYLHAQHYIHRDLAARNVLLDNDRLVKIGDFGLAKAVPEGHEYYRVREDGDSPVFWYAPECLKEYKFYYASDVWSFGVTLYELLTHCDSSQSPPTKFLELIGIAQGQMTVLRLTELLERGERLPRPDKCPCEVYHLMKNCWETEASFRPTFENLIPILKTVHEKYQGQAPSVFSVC

[10] = biological target: T2, Tyrosine-protein kinase receptor TYRO3 (Homo sapiens) (UniProt Q06418); details: at 0.1 µM
T2 sequence (whole entry): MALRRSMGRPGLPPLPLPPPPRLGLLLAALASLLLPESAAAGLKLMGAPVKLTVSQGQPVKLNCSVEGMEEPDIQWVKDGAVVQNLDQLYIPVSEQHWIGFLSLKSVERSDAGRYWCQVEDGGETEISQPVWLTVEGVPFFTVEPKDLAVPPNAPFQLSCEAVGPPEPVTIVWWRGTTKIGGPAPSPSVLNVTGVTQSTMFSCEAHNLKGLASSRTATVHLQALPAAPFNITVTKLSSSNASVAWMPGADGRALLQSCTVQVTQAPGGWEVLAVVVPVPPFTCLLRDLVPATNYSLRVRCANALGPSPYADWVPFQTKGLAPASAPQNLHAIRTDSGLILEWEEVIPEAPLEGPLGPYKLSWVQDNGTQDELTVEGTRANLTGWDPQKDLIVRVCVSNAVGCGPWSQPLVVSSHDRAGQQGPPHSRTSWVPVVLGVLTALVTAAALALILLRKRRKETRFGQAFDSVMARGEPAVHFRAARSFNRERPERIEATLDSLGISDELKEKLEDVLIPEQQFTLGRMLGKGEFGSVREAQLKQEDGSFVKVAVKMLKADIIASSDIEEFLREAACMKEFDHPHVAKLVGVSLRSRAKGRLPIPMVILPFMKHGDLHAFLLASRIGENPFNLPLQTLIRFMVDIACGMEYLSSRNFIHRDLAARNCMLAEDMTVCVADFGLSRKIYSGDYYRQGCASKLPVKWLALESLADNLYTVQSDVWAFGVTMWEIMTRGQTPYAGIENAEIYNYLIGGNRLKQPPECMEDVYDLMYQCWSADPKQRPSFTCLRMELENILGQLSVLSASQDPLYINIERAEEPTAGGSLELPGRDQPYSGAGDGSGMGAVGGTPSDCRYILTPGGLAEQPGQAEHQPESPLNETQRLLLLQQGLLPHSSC

[11] = biological target: T2, Tyrosine-protein kinase receptor TYRO3 (Homo sapiens); details: at 1 µM
[12] = biological target: Tyrosine-protein kinase Yes (Homo sapiens) (UniProt P07947); details: at 0.1 µM
Chain of Tyrosine-protein kinase Yes (Homo sapiens) (P07947 2-543 limits assumed): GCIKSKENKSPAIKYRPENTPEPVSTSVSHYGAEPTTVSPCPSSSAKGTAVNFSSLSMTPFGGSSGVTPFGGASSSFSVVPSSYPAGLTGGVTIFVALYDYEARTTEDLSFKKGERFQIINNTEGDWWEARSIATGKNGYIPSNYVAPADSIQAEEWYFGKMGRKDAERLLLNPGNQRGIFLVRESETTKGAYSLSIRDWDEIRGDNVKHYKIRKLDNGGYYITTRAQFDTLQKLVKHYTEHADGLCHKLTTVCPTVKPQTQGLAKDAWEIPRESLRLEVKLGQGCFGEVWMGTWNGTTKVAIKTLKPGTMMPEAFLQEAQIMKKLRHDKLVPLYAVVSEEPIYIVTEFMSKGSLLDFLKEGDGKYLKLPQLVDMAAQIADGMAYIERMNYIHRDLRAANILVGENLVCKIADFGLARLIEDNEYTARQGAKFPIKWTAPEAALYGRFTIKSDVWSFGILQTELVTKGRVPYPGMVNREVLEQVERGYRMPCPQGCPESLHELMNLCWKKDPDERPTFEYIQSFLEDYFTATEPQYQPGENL

[13] = biological target: Tyrosine-protein kinase Yes (Homo sapiens) (UniProt P07947); details: at 1 µM
[14] = biological target: T3, Tyrosine-protein kinase ZAP-70 (Homo sapiens) (UniProt P43403); details: at 0.1 µM
T3 sequence (whole entry): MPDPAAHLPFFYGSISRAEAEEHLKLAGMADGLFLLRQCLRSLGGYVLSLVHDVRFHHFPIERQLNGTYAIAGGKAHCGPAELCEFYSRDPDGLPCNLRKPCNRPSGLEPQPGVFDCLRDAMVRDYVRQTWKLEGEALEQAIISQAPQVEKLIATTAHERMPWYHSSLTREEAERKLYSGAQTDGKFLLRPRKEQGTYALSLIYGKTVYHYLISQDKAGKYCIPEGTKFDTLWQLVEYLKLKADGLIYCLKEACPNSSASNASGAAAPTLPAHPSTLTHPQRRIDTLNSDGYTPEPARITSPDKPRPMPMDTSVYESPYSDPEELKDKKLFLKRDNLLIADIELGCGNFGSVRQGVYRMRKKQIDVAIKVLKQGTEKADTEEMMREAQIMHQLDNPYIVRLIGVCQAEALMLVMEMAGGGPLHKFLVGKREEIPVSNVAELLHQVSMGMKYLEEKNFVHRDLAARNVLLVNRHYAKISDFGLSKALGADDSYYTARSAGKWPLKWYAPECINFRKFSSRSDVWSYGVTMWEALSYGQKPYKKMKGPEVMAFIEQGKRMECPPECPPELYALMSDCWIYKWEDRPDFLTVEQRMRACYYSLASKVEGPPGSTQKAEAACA

[15] = biological target: T3, Tyrosine-protein kinase ZAP-70 (Homo sapiens); details: at 1 µM
[16] = biological target: Serine/threonine-protein kinase B-raf (Homo sapiens) (UniProt P15056); details: at 0.1 µM
Chain of Serine/threonine-protein kinase B-raf (Homo sapiens) (P15056 whole entry): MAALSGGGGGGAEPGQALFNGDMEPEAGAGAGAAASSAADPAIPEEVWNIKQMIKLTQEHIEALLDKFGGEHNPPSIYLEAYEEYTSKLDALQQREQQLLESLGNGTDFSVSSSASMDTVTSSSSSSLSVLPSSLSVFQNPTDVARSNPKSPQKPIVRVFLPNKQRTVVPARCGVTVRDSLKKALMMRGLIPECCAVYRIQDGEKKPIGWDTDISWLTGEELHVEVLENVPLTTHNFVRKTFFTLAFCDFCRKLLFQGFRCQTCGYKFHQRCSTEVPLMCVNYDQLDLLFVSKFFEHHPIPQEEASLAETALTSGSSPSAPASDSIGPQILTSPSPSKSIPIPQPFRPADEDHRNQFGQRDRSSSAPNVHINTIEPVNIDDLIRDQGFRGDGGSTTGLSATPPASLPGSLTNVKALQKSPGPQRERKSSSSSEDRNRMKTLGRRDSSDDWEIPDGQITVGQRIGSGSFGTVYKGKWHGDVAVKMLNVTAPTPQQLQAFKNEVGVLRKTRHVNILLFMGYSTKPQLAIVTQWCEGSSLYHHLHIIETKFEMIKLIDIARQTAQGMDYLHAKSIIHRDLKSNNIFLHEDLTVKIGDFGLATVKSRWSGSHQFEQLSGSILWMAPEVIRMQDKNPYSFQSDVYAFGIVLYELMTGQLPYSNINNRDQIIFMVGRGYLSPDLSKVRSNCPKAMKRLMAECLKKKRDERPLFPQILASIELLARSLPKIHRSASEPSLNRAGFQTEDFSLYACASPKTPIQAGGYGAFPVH

[17] = biological target: Serine/threonine-protein kinase B-raf (Homo sapiens) (UniProt P15056); details: at 1 µM
[18] = tested on: Serine/threonine-protein kinase B-raf (Homo sapiens), P15056 [V600E]; details: at 0.1 µM
Chain of Serine/threonine-protein kinase B-raf (Homo sapiens), P15056 [V600E] (P15056 whole entry V600E): as the sequence (P15056 whole entry) above, with V600E counted along it

[19] = tested on: Serine/threonine-protein kinase B-raf (Homo sapiens), P15056 [V600E]; details: at 1 µM
[20] = biological target: RAF proto-oncogene serine/threonine-protein kinase (Homo sapiens) (UniProt P04049); details: at 0.1 µM;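 also: values are mean CRAF kinase inhibition from profiling of the GSK Published Kinase Inhibitor Set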
Chain of RAF proto-oncogene serine/threonine-protein kinase (Homo sapiens) (P04049 whole entry): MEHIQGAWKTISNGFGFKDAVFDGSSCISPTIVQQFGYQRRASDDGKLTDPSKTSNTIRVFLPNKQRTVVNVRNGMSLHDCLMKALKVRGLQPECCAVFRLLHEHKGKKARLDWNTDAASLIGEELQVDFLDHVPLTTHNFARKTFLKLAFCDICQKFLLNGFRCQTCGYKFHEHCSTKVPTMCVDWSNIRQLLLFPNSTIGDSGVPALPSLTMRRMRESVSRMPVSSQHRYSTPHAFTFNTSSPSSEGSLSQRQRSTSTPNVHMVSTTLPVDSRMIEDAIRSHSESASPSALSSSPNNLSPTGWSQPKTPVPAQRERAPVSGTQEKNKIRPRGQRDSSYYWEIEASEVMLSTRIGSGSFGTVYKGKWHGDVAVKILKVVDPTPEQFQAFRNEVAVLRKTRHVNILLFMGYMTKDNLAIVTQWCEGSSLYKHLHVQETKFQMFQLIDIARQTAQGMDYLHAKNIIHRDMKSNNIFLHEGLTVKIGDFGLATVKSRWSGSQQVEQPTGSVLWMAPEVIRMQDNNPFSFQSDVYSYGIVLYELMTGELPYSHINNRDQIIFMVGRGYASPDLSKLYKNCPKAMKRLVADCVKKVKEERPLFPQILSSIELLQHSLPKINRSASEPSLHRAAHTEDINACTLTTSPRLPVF

Chain of Fibroblast growth factor receptor 4 (Homo sapiens) (P22455 22-802 limits assumed): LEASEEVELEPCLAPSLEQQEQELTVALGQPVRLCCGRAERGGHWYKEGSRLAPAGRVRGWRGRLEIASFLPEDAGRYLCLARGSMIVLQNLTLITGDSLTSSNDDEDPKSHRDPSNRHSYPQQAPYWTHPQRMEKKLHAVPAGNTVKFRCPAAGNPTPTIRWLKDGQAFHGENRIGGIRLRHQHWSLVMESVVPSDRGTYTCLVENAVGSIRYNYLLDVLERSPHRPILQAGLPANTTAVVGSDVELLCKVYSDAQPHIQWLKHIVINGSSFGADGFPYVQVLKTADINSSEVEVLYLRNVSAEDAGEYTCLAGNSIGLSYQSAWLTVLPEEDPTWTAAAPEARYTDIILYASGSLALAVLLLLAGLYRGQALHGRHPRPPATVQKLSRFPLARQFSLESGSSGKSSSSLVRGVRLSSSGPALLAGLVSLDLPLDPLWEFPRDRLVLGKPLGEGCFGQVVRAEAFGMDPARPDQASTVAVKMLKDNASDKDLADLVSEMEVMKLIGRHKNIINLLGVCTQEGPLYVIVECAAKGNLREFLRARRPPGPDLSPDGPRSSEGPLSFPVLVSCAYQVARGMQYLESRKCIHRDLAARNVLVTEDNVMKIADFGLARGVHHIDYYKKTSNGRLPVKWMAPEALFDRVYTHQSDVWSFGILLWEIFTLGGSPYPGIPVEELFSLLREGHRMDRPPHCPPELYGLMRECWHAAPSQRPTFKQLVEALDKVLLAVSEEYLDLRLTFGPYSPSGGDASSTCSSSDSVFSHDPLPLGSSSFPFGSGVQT
Chain of Tyrosine-protein kinase Fgr (Homo sapiens) (P09769 2-529 limits assumed): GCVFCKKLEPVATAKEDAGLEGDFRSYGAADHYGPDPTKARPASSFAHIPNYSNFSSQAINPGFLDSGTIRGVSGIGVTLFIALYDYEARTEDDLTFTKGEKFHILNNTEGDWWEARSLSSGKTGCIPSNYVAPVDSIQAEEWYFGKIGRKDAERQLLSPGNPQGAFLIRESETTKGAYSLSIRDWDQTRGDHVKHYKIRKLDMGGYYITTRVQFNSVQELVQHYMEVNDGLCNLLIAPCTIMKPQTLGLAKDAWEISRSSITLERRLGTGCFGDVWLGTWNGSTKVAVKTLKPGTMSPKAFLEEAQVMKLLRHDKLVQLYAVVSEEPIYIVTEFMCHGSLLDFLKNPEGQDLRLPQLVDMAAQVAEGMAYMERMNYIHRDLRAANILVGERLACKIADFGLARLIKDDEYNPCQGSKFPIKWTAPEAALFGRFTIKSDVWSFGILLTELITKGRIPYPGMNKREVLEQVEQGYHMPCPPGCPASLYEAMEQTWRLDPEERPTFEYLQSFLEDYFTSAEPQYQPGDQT

## CN(C)C(=O)O[C@H]1CN[C@H](C#Cc2cc3ncnc(Nc4ccc(OCc5cccc(F)c5)c(Cl)c4)c3s2)C1
[1]
  inhibition: 1.39%
[2]
  inhibition: 1.56%
[3]
  inhibition: 4.75%
[4]
  inhibition: 1.8%
[5]
  inhibition: 2.23%
[6]
  inhibition: -0.55%
[7]
  inhibition: 0.66%
[8]
  inhibition: 3.22%
[9]
  inhibition: -2.89%
[10]
  inhibition: 2.23%
[11]
  inhibition: 2.13%
[12]
  inhibition: 1.37%
[13]
  inhibition: 3.86%
[14]
  inhibition: 0.97%
[15]
  inhibition: 3.33%
[16]
  inhibition: 3.09%
[17]
  inhibition: 6.19%
[18]
  inhibition: 3.55%
[19]
  inhibition: 5.77%
[20]
  inhibition: 3.11%

## COC(=O)c1ccc2c(c1)C(=Cc1cc(Br)c(O)c(Br)c1)C(=O)N2
[1]
  inhibition: 3.36%
[2]
  inhibition: 0.15%
[3]
  inhibition: 9.32%
[4]
  inhibition: 2.43%
[5]
  inhibition: 2.64%
[6]
  inhibition: 5.48%
[7]
  inhibition: 7.6%
[8]
  inhibition: -0.04%
[9]
  inhibition: 51.5%
[10]
  inhibition: 2.46%
[11]
  inhibition: 12.4%
[12]
  inhibition: 0.08%
[13]
  inhibition: 12.2%
[14]
  inhibition: 3.31%
[15]
  inhibition: 5.41%
[16]
  inhibition: 9.11%
[17]
  inhibition: 19.7%
[18]
  inhibition: 7.27%
[19]
  inhibition: 18.2%
[20]
  inhibition: 3.01%

## COC(=O)c1cncc(/C=C/c2c(C)cc(O)cc2C)c1
[1]
  inhibition: 0.95%
[2]
  inhibition: 5.81%
[3]
  inhibition: 20.9%
[4]
  inhibition: 0.94%
[5]
  inhibition: 0.15%
[6]
  inhibition: 2.01%
[7]
  inhibition: 3.02%
[8]
  inhibition: -1.65%
[9]
  inhibition: -3.53%
[10]
  inhibition: 3.21%
[11]
  inhibition: 7.16%
[12]
  inhibition: 4.43%
[13]
  inhibition: 18.8%
[14]
  inhibition: 2.93%
[15]
  inhibition: -0.01%
[16]
  inhibition: 6.07%
[17]
  inhibition: 9.71%
[18]
  inhibition: 5.41%
[19]
  inhibition: 8.24%
[20]
  inhibition: 1.93%

## c1ccc(Cc2nc3ccc(Nc4ncnc5ccccc45)cc3[nH]2)cc1
[1]
  inhibition: -0.04%
[2]
  inhibition: 5.51%
[3]
  inhibition: 18.2%
[4]
  inhibition: 0.86%
[5]
  inhibition: 4.39%
[6]
  inhibition: 0.83%
[7]
  inhibition: 3.55%
[8]
  inhibition: 4.82%
[9]
  inhibition: -0.14%
[10]
  inhibition: 1.48%
[11]
  inhibition: 3.79%
[12]
  inhibition: 1.02%
[13]
  inhibition: 9.72%
[14]
  inhibition: 1.42%
[15]
  inhibition: -1.31%
[16]
  inhibition: 4.95%
[17]
  inhibition: 6.09%
[18]
  inhibition: 4.48%
[19]
  inhibition: 5.36%
[20]
  inhibition: 3.87%

## NS(=O)(=O)c1ccc(Nc2cc(-c3cccc(O)c3)n[nH]2)cc1
[1]
  inhibition: 4.03%
[2]
  inhibition: 2.88%
[3]
  inhibition: 6.79%
[4]
  inhibition: 2.51%
[5]
  inhibition: 11.9%
[6]
  inhibition: 5.64%
[7]
  inhibition: 23.2%
[8]
  inhibition: 3.16%
[9]
  inhibition: -3.05%
[10]
  inhibition: 3.41%
[11]
  inhibition: 9.19%
[12]
  inhibition: 2.39%
[13]
  inhibition: 5.84%
[14]
  inhibition: 4.04%
[15]
  inhibition: 6.29%
[16]
  inhibition: 7.97%
[17]
  inhibition: 8.05%
[18]
  inhibition: 6.98%
[19]
  inhibition: 6.29%
[20]
  inhibition: 1.44%

## NS(=O)(=O)c1cccc(-c2cc3ccncc3cc2OCc2ccccc2)c1
[1]
  inhibition: 3.21%
[2]
  inhibition: 1.58%
[3]
  inhibition: 7.39%
[4]
  inhibition: 1.89%
[5]
  inhibition: 3.8%
[6]
  inhibition: 4.34%
[7]
  inhibition: 2.96%
[8]
  inhibition: 1.09%
[9]
  inhibition: -5.35%
[10]
  inhibition: 2.68%
[11]
  inhibition: 3.23%
[12]
  inhibition: 0.88%
[13]
  inhibition: 2.73%
[14]
  inhibition: 2.48%
[15]
  inhibition: 4.15%
[16]
  inhibition: 6.76%
[17]
  inhibition: 6.57%
[18]
  inhibition: 5.8%
[19]
  inhibition: 5.78%
[20]
  inhibition: 2.97%
